Compound activity (PubChem BioAssay)
RE007 growth inh: qHTS Assay for Inhibitors of the HIV-1 protein Vpr | S. pombe RE007 Vpr strain, BacTiter-Glo ATP luminescence, 24 h | Potency, µM (top dose mostly 92.2 µM), for the others: at the highest dose activity change, negative = less growth, usual class: inhibitors | 360,000 tested, 0.21% active; active means well fitted falling curve with a large enough effect; inconclusive means small, poorly fitted or top-dose-only effect; inactive means no such curve, though single readings can be large or run the other way; further: potency means the concentration at half of the fitted maximal effect; on the % scale 0 is the no-effect control and ±100 the full control effect; nearly all actives have a fitted effect of over 50% in size
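Fission yeast strain RE007, carrying one chromosomally integrated HIV-1 vpr copy, was seeded at OD 0.01 in PMG+AL medium with 23 nL pinned compound. After 24 h at 30 °C and 99% humidity, viability was read by BacTiter-Glo luminescence.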
CHX counter: Cycloheximide Counterscreen for Small Molecule Inhibitors of Shiga Toxin; cell reporter, cycloheximide protein synthesis inhibition counterscreen; max response, %; 300,000 tested, 12% active; AID 2314, 2010; in the data active means max response mostly above about 13%, no sharp cut-off; inactive means mostly below about 14%; further: read at 38.3 µM for the half of the compounds with a filed dose; 0% is about no effect
Giardia FBPA inh: qHTS Assay for Inhibitors of Fructose-1,6-bisphosphate Aldolase from Giardia Lamblia; A8B2U2; purified Giardia FBPA; Potency, µM (top dose mostly 59.6 µM), for the others: top-dose activity, negative = inhibition, actives largely listed as inhibitors; 290,000 tested, 0.71% active; AID 2451, 2010; further: potency means the concentration at half of the fitted maximal effect; on the % scale 0 is the no-effect control and ±100 the full control effect; nearly all actives have a fitted effect of over 55% in size
Target sequence (A8B2U2 whole entry, looked up): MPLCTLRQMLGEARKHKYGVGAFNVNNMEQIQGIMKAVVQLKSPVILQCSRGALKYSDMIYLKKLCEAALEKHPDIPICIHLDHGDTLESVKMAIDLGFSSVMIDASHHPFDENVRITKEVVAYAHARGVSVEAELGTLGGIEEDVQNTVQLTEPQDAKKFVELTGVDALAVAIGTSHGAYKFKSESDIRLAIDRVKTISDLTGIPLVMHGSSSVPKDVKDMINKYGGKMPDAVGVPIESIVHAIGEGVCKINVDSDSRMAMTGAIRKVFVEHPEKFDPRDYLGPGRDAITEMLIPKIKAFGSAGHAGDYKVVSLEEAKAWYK
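Giardia FBPA (40 nM reagent) was preincubated 10 min at RT with compound (up to 57.5 uM final), then substrate plus GAPDH/TPI/NAD/arsenate coupling system with diaphorase/resazurin was added; resorufin fluorescence (525/598 nm) was read after 20 min.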
Shiga inhibitor: A qHTS for Small Molecule Inhibitors of Shiga Toxin; Vero cells, Shiga toxin protein synthesis inhibition reporter; AID 2315, 2010; 290,000 tested, 9.2% active; inhibition, % at 38.7 µM; in the data active means inhibition mostly above about 28%, no sharp cut-off; inactive means mostly below about 43%; further: 0% is about no effect
LmPK inh: qHTS Assay for Inhibitors of Leishmania Mexicana Pyruvate Kinase (LmPK); Q27686; Potency, µM (series often up to 57.5 µM), for the others: top-dose activity change, negative = inhibition, most hits filed as inhibitors; 290,000 tested, 0.37% active; purified LmPK, Kinase-Glo ATP luminescence, 1 h; further: potency means the concentration at half of the fitted maximal effect; on the % scale 0 is the no-effect control and ±100 the full control effect
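Purified LmPK (0.1 nM) with 0.5 mM PEP and 0.1 mM ADP in imidazole buffer pH 7.2 with MgCl2/KCl, 1 h at room temperature. ATP formed was read by luciferase luminescence and normalized to no-enzyme and uninhibited controls.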
Tb PYK inh: qHTS of Trypanosoma Brucei Inhibitors | AID 624173, 2012 | pyruvate kinase (Trypanosoma brucei), Q57TT1 | TbPYK enzyme, Kinase-Glo Plus ATP luminescence, 45 min | Potency, µM (doses to about 76.8 µM), for the others: at the top dose activity, negative = inhibition, actives largely listed as inhibitors | 410,000 tested, 0.12% active; further: potency means the concentration at half of the fitted maximal effect; on the % scale 0 is the no-effect control and ±100 the full control effect; nearly all actives have a fitted effect of over 50% in size
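Enzyme and substrate buffer are dispensed first and compound is pin-transferred. ADP at 130 uM final then starts the reaction, which runs 45 min at room temperature. Detection reagent is added for 10 min before luminescence is imaged.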
Active calls of the source: *; u = inconclusive; x = no result given; + = active, no number; [ ] = remark or other dose. Many of the other results were omitted from the sample, so hits are more common in it than they were. Unless noted, the call rests on the fitted dose curve; in most records, active means well fitted curve in the direction sought with a large enough effect; inconclusive means small, poorly fitted or top-dose-only effect, or another doubt; inactive means no such curve, though single readings can be large; an effect the other way counts as inactive or inconclusive.

SMILES	RE007 growth inh	CHX counter	Giardia FBPA inh	Shiga inhibitor	LmPK inh	Tb PYK inh
CC(=O)c1ccc(NC(=O)c2ccc(N3C(=O)c4cccnc4C3=O)cc2)cc1	-1%	22*	-5%	32	2%	2%
CC1(c2ccc(NC(=O)c3ccccc3F)cc2)CC1(Cl)Cl (stereo unspecified)	0%	35*	0%	x	4%	1%
COC(=O)N/N=C/c1cc(C)n(-c2ccc(F)cc2)c1C	6%	37*	-8%	88*	-2%	0%
CC1CCN(C(=O)c2ccc3c(c2)OCCO3)CC1	52%	46*	1%	55*	0%	-3%
Cc1ccc2sc(-c3ccc(NC(=O)/C=C\C(=O)O)cc3)nc2c1	-26%	40*	3%	112*	-4%[11.5 µM]	u
COC(=O)N1CCc2cc(OC)c(OC)cc2C1Cc1ccc(OC)cc1 (stereo unspecified)	x	x	-2%[12.9 µM]	x	x	x
CCOc1ccccc1NC(=O)c1c(NC(=O)c2cccc(C)c2)sc2c1CCC2	x	x	x	x	x	-3%
CSc1cccc(NC(=O)/C=C/c2ccco2)c1	-25%	55*	-13%	110*	2%	-13%
COc1ccc(NC(=O)c2ccco2)cc1N	-3%	65*	40µM*	66*	-12%	-14%
CCOC(=O)N/N=C\c1cccc(OC)c1OC/C=C/c1ccccc1	24%	16	-9%	34*	4%	-3%
COC(=O)c1oc2ccc(OC)cc2c1N	-9%	28*	1%	63*	-9%	4%
C=C1c2cccc(O)c2C(O)=C2C(=O)[C@@]3(O)C(O)=C(C(N)=O)C(=O)[C@@H](N(C)C)[C@@H]3[C@@H](O)[C@H]12	x	x	u	x	x	-15%[33.2 µM]
Cc1nc2ccccn2c1C(=O)Nc1ccc2c(c1)OCCO2	5%	45*	-8%	112*	-13%	-4%
COc1ccc(C2NC(=O)N(C)C3=C2C(=O)N(c2cccc(C(=O)O)c2)C3)cc1 (stereo unspecified)	x	x	x	x	x	-11%
O=C(NC1CC1)c1cccc(Nc2ccc(-c3ccc4c(c3)OCCO4)nn2)c1	6%	31*	-14%	55*	-15%	-11%
Cc1ccc(C(=O)O/N=C(\N)c2nonc2N)cc1	u	47*	1%	51*	4µM*	u
Nc1ccc2c3c(ccc([N+](=O)[O-])c13)CC2	u	x	x	x	x	-4%
CCOCCCNC(=O)C1CCN(Cc2cccc(OCc3ccccc3)c2)CC1	1%	7	u	1	-2%	2%
COc1ccc(CNC(=O)COC(=O)CCn2c(C)csc2=O)cc1OC	-7%	x	x	x	x	-4%
COc1cc(C(=O)NCCOc2ccccc2C)c(Br)c(OC)c1OC	22%	2	-15%	0	-3%	0%
O=C(O)c1ccc2c(c1)C(=O)N(c1cccc(-c3nc4ccccc4s3)c1)C2=O	-5%	49*	8%	61*	3%	-4%
Cc1ccc(CN2C(=O)c3ccccc3C2c2nnnn2C(C)C)cc1 (stereo unspecified)	9%	x	x	x	x	2%
O=C1CC(SCc2nc3ccccc3[nH]2)C(=O)N1c1ccc(Cl)cc1 (stereo unspecified)	16µM*	2	-17%	-15	-1%	-7%
Cc1ccc(C(=O)Nc2scc(-c3ccccc3)c2C(=O)O)o1	-12%	14*	1%	35	-19%	-5%
COc1cccc(NC(=O)C2CCN(c3nnc(C)c4c(C)n(-c5ccccc5)nc34)CC2)c1	x	x	x	x	x	3%
SMILES	RE007 growth inh	CHX counter	Giardia FBPA inh	Shiga inhibitor	LmPK inh	Tb PYK inh
CCNC(=S)N/N=C/c1cccc(OCc2c(F)cccc2Cl)c1	x	18	-19%	33	0%	-3%
Nc1nnc(-c2ccc(Cl)cc2)o1	-7%	7	12%	36	-2%	-7%
Cc1cc(C)cc(N(CC(=O)NCc2ccco2)S(=O)(=O)c2ccccc2)c1	2%	9	4%	48*	2%	6%
CCOc1ccccc1NC(=O)Nc1ccc2c(c1)OCO2	-2%	37*	0%	38*	4%	-4%
O=C(Nc1cccc(/C=C/c2nc3ccccc3c(=O)[nH]2)c1)c1ccccc1Cl	-8%	11*	2%	39	-2%	-4%
Cc1ccc(-c2oc3ccccc3c(=O)c2O)cc1	-11%	14*	-2%	9	1%	-3%
COc1ccc(CCNC(=O)c2sc3cc(C)ccc3c2Cl)cc1	17%	2	0%	12	7%	-1%
Cc1nn(-c2ccccc2)c(Cl)c1/C=N/Nc1nc2ccccc2n1C	-21%	54*	-17%	79*	-3%	-27%
CCOc1ccc(S(=O)(=O)N2CCN(C(=O)c3cc(C4CC4)nn3-c3ccccc3)CC2)cc1	-2%	x	x	x	x	-2%
O=C(COC(=O)c1ccco1)Nc1nc2ccc([N+](=O)[O-])cc2s1	11%	19	15%	2	3%	1%
S=C(c1ccc(-c2cc(Cl)ccc2Cl)o1)N1CCOCC1	-4%	2	-21%	-4	-11%	8%
O=C(Cc1cccs1)Nc1nc2ccccc2s1	-10%	30*	1%	111*	-1%	2%
CCn1c(N2CCN(C(=O)c3ccco3)CC2)nc2ccccc21	-3%	2	-6%	1	0%	-3%
CCOc1ccc(NC(=O)Cn2nc(SC)c(S(=O)(=O)c3ccccc3)c2N)cc1	x	x	x	x	x	-3%
N/C(=N\OC(=O)c1cccc(F)c1)c1ccccn1	u	1	x	17	u	-9%
C(=N\Nc1ccccn1)/c1c[nH]c2ccccc12	-16%	30*	0%	89*	-1%	-20%
Cc1nc(NC(=O)Nc2ccc(Cl)cc2)sc1C	-3%	27*	3%	41*	-9%	4%
c1csc(CNc2ccc3c(c2)OCCO3)c1	-14%	111*	u	93*	-2%	-19%
O=C(NCc1ccco1)c1cc2cc(Br)ccc2o1	u	35*	x	87*	-1%	-28%
